“And” between values parts separate entries of the source, which are not always exact repeats. Equal entries are not always repeated. Inconclusive results are not listed. The source made the active and inactive calls. Unless noted, calls follow the shape of the dose curve; as a rule, active = well fitted curve in the direction sought with a large enough effect; inconclusive = small, poorly fitted or top-dose-only effect, or another doubt; inactive = no such curve, though single readings can be large; an effect the other way counts as inactive or inconclusive.
Columns and labels:
[1] = biological target: Estrogen receptor (Homo sapiens) (UniProt P03372); assay: qHTS assay for small molecule agonists of estrogen receptor alpha signaling (AID 588514; calls by dose curve;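 also: 0% = vehicle only and 100% = reference agonist; nearly all actives have a fitted effect of over 70% in size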)
Sequence of Estrogen receptor (Homo sapiens) (P03372 whole entry, looked up): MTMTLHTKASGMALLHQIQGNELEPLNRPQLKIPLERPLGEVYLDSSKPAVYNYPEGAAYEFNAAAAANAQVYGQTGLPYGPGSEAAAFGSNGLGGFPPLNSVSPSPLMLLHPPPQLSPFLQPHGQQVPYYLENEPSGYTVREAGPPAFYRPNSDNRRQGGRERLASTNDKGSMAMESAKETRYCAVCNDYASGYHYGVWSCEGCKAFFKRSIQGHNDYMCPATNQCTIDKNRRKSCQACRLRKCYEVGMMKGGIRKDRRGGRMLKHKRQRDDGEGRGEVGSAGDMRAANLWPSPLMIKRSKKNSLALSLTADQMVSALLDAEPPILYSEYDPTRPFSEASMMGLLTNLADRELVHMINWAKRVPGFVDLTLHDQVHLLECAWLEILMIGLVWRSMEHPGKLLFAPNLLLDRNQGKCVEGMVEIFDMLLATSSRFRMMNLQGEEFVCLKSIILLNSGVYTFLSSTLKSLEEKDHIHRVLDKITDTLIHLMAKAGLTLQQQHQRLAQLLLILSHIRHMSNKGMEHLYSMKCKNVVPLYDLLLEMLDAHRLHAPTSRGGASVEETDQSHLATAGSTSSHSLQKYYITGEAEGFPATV
Procedure, shortened: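 Cells were plated at 5000/well, incubated 4 hrs at 37 C, dosed with compound titration series, incubated 18 hrs at 37 C, loaded with CCF4 dye for 2 hrs at RT, then fluorescence was read.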

[2] = qHTS assay for small molecule antagonists of peroxisome proliferator-activated receptor delta signaling (AID 588535); settings: HEK293T PPARd-UAS-bla, beta-lactamase FRET ratio, 18 h; 460 nm channel;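 also: cells co-treated with a PPAR-delta agonist as stimulator during compound exposure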
Procedure, shortened: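 Antagonist-mode beta-lactamase reporter (GeneBLAzer PPAR-delta-UAS-bla) in HEK293T cells, 2% charcoal/dextran FBS, 4000 cells/well. Compound titrations, 18 h at 37 C; CCF4 ratio read, IC50 and efficacy from Hill fits.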

[3] = biological target: Peroxisome proliferator-activated receptor gamma (Homo sapiens) (UniProt P37231); assay: qHTS assay for small molecule agonists of peroxisome proliferator-activated receptor gamma signaling (AID 588536; active = well fitted curve in the direction sought with a large enough effect in the signal ratio, with a control signal flat, not every such curve was filed as active; the % refers to the signal ratio;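 also: 0% = DMSO basal wells and 100% = rosiglitazone at 2 µM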)
Sequence of Peroxisome proliferator-activated receptor gamma (Homo sapiens) (P37231 whole entry, looked up): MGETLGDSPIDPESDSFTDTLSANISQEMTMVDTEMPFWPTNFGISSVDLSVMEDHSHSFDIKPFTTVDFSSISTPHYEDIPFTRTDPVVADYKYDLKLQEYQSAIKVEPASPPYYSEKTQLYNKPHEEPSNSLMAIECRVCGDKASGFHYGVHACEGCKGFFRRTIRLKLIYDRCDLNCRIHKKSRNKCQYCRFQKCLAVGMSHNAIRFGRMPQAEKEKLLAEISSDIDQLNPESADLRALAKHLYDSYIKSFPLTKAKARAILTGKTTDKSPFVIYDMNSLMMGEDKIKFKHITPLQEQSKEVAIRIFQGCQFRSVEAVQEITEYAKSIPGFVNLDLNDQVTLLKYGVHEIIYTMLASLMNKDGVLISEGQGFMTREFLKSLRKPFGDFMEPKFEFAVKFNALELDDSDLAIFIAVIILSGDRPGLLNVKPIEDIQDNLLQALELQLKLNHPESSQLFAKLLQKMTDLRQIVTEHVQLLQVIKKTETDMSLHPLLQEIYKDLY
Procedure, shortened: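 PPAR-gamma-UAS-bla HEK293 cells in medium with 1% charcoal/dextran-treated FBS were exposed to compounds for 16 h at 37 C. Beta-lactamase activity was read with CCF4 substrate (405 nm excitation, 460/530 nm emission).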

[4] = biological target: Peroxisome proliferator-activated receptor gamma (Homo sapiens) (UniProt P37231); assay: qHTS assay for small molecule antagonists of peroxisome proliferator-activated receptor gamma signaling (AID 588537; active = well fitted inhibition curve with a large enough effect in the signal ratio, with a control signal flat, not every such curve was filed as active; the % refers to the signal ratio;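 also: reporter cells co-stimulated with 50 nM rosiglitazone agonist during compound treatment; % of control where 0% means no effect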)
Procedure, shortened: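 PPARγ-UAS-bla HEK293 cells (3000/well) in 1% charcoal/dextran-stripped FBS are treated with compound, then stimulated with 50 nM rosiglitazone for 16 h at 37 °C. Read-out is CCF4 β-lactamase fluorescence after 2 h at RT. IC50 comes from Hill fits normalised to rosiglitazone and DMSO.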

[5] = biological target: Vitamin D3 receptor (Homo sapiens) (UniProt P11473); assay: qHTS assay for small molecule agonists of vitamin D receptor signaling (AID 588543; calls by dose curve;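 also: 0% = DMSO basal and 100% = reference agonist control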)
Sequence of Vitamin D3 receptor (Homo sapiens) (P11473 whole entry, looked up): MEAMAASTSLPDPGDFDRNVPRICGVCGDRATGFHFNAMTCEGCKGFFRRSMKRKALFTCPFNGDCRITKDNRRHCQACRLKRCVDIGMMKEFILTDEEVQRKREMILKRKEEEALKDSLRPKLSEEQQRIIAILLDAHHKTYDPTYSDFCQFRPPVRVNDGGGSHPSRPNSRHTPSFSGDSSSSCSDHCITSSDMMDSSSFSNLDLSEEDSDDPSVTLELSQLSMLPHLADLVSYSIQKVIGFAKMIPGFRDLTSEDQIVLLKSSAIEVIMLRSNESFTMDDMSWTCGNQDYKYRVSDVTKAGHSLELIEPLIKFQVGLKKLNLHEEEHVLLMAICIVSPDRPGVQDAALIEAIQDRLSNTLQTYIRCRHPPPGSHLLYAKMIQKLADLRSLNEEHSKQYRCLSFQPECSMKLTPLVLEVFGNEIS
Procedure, shortened: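 qHTS in agonist mode: compound titrations stimulate a VDR-driven β-lactamase reporter in HEK293T cells over 16 h at 37 °C. Response normalized to 50 nM 1α,25-dihydroxyvitamin D3 = 100%, DMSO = 0%; Hill fitting gives EC50 and maximal response.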

[6] = qHTS assay for small molecule agonists of retinoid X receptor alpha signaling (AID 588544; calls by dose curve; also: potency is read from the fitted curve at half-maximal effect;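 as to activation: 0% = DMSO basal wells and 100% = reference agonist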); settings: HEK293T RXRa-UAS-bla, beta-lactamase reporter, 18 h; 530 nm emission
[7] = biological target: Retinoic acid receptor RXR-alpha (Homo sapiens) (UniProt P19793); assay: as above
Sequence of Retinoic acid receptor RXR-alpha (Homo sapiens) (P19793 whole entry, looked up): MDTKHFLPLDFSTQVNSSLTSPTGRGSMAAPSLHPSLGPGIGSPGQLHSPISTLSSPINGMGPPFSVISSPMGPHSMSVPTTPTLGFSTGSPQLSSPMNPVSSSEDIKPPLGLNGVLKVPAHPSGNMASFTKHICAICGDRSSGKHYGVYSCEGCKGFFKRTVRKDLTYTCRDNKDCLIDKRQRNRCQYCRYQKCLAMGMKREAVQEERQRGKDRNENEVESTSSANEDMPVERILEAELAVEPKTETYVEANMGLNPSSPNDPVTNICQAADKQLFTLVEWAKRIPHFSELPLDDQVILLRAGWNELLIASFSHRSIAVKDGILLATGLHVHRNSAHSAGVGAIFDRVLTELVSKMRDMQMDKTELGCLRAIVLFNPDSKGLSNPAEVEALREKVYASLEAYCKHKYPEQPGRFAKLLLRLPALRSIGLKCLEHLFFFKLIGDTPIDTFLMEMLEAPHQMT

[8] = biological target: Thyroid hormone receptor beta (Homo sapiens) (UniProt P10828); assay: qHTS assay for small molecule agonists of thyroid hormone receptor beta signaling (AID 588545; calls by dose curve;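 also: 0% = DMSO only and 100% = 10 nM T3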)
Sequence of Thyroid hormone receptor beta (Homo sapiens) (P10828 whole entry, looked up): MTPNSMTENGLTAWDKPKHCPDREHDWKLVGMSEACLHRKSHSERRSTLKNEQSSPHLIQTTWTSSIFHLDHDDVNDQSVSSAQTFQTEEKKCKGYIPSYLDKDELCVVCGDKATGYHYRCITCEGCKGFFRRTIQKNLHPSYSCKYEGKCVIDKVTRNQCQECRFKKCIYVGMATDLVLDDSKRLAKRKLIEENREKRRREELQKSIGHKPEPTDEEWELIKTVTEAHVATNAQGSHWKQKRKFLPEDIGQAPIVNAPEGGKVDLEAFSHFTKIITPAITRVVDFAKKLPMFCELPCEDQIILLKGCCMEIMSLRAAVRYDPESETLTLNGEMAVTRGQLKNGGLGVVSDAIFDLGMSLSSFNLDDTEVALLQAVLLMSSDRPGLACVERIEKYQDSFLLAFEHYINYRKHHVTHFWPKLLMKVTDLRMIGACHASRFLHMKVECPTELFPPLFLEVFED
Procedure, shortened: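 TR-UAS-bla-GripTite HEK 293 cells in medium with 2% charcoal/dextran FBS, 0.1 mM NEAA and 1 mM sodium pyruvate were treated with titrated compounds for 18 hrs at 37 C. Beta-lactamase reporter was read with CCF4 dye (ex 405, em 460/530 nm); EC50 from Hill fits.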

[9] = qHTS assay for small molecule antagonists of retinoid X receptor alpha signaling (AID 588546; active = well fitted inhibition curve with a large enough effect in the signal ratio, with a control signal flat, not every such curve was filed as active; the % refers to the signal ratio;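 also: cells stimulated with 9-cis-retinoic acid as agonist; % is scaled to controls: 0 for no effect and ±100 for the full control effect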); settings: HEK293T RXRa-UAS-bla, beta-lactamase ratio, antagonist mode; measured here: W530 green channel, cytotoxicity proxy
Procedure, shortened: (§1)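 Beta-lactamase reporter inhibition, read as CCF4 fluorescence ratio (ex 405, em 460/530 nm) after 2 h at RT. HEK293T UAS-bla cells, 2500/well, were stimulated with 9-cis-RA at 500 or 100 nM final alongside test compound for 18 h at 37 C.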

[10] = biological target: Retinoic acid receptor RXR-alpha (Homo sapiens) (UniProt P19793); assay: as above; settings: HEK293T RXRa-UAS-bla, beta-lactamase ratio, antagonist mode
Procedure, shortened: as §1

[11] = qHTS assay for small molecule activators of the p53 signaling pathway (AID 651743; active = well fitted activation curve with a large enough effect in the signal ratio, not every such curve was filed as active; the % refers to the signal ratio; also: series mostly up to about 92 µM; % of control where 0% means no effect); settings: HCT-116 p53RE-bla, beta-lactamase FRET ratio, 16 h; activation: stronger effect = higher value
Procedure, shortened: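 p53RE-bla HCT-116 cells carrying a beta-lactamase reporter under p53 response elements were exposed to compounds for 16 hours at 37 C. Reporter activity read as fluorescence after 2 hours at room temperature with LiveBLAzer B/G FRET substrate.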

[12] = qHTS assay for environmental chemicals that activate the Aryl hydrocarbon Receptor (AhR) signaling pathway (AID 651777); settings: 1A2-DRE human hepatoma cells, luciferase, 24 h; activation: stronger effect = higher value; also: % of control where 0% means no effect; nearly all actives have a fitted effect of over 15% in size
Procedure, shortened: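 Stable CYP1A2 promoter/DRE-luciferase human hepatoma line treated 24 hr; One-Glo luminescence, 30 min RT.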

[13] = biological target: Peroxisome proliferator-activated receptor alpha (Homo sapiens) (UniProt Q07869); assay: qHTS assay for small molecule agonists of the peroxisome proliferator-activated receptor alpha (PPARalpha) signaling pathway (AID 651778); settings: PathHunter PPARalpha complementation, chemiluminescence, 6 h; max response: stronger effect = higher value; also: % of control where 0% means no effect
Sequence of Peroxisome proliferator-activated receptor alpha (Homo sapiens) (Q07869 whole entry, looked up, the tested form may be a part): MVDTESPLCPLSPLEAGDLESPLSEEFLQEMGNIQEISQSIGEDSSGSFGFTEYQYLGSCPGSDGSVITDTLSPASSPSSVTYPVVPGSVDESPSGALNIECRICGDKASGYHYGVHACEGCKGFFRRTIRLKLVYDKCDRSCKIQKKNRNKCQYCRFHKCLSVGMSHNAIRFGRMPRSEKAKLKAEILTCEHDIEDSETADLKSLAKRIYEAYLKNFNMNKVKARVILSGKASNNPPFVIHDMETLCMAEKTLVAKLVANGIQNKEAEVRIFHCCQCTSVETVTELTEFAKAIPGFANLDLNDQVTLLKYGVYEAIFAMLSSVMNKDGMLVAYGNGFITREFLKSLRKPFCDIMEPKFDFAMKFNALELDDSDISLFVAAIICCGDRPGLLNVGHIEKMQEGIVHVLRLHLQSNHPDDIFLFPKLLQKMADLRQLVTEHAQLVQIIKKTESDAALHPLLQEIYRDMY
Procedure, shortened: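 Enzyme-fragment complementation assay in which ligand-bound PPARalpha translocates and forms an active enzyme that generates chemiluminescence. Cells were plated overnight, exposed to compound for 6 hr at 37 C, and then given detection reagent for 60 min at room temperature.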

[14] = qHTS assay for small molecule agonists of the antioxidant response element (ARE) signaling pathway measured by Nrf2-dependant transcriptional activity (AID 720636; active = well fitted curve in the direction sought with a large enough effect in the repeat runs; an effect the other way counts as inactive or inconclusive;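 also: HepG2 cells with an ARE-driven luciferase reporter; % of control where 0% means no effect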)
Procedure, shortened: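 Reporter gene assay, HepG2 ARE-luc: 16 hr compound, 37 C, 5% CO2; read-out luciferase luminescence.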

[15] = qHTS assay for small molecule agonists of the antioxidant response element (ARE) signaling pathway measured by Nrf2-dependant transcriptional activity - cell viability counter screen (AID 720653; active = well fitted curve in the direction sought with a large enough effect in the repeat runs; an effect the other way counts as inactive or inconclusive; also: % is scaled to controls: 0 for no effect and ±100 for the full control effect); settings: ARE-bla HepG2 viability, CellTiter-Glo ATP luminescence, 16 h; max response: stronger effect = lower value
Procedure, shortened: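 ARE-bla HepG2 cells treated with compounds for 16 h at 37C; this counter screen measures viability as intracellular ATP by CellTiter-Glo luminescence after 30 min at room temperature.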

[16] = qHTS assay for cell viability of HEK293 cells (AID 743288); settings: ATP luminescence (CellTiter-Glo), 18 h; max response: stronger effect = lower value; also: nearly all actives have a fitted effect of over 50% in size; also: potency is read from the fitted curve at half-maximal effect; as to max response: % is scaled to controls: 0 for no effect and ±100 for the full control effect
Procedure, shortened: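 The Tox21 protocol used parental HEK293 cells treated for 18 h at 37 C with compounds delivered by pintool; ATP-coupled luminescence after 30 min at room temperature gave viability.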

[17] = qHTS assay for cell viability of the p53RE-bla HCT-116 cell line (AID 743292); also: nearly all actives have a fitted effect of over 55% in size; also: potency is read from the fitted curve at half-maximal effect
Procedure, shortened: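 Readout: CellTiter-Glo luminescence after 30 min RT. Treatment: compounds in DMSO, 16 h, 37 C. Cells: CellSensor p53RE-bla HCT-116, 4,000/well, preincubated 5 h.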

[18] = biological target: Nuclear receptor subfamily 1 group I member 2 (Rattus norvegicus) (UniProt Q9R1A7); assay: qHTS assay for small molecule activators of the rat pregnane X receptor (rPXR) signaling pathway (AID 651751; call rule not given here; also: 0% is about no effect); settings: rPXR reporter cells, luciferase (One-Glo), 24 h
Sequence of Nuclear receptor subfamily 1 group I member 2 (Rattus norvegicus) (Q9R1A7 whole entry, looked up): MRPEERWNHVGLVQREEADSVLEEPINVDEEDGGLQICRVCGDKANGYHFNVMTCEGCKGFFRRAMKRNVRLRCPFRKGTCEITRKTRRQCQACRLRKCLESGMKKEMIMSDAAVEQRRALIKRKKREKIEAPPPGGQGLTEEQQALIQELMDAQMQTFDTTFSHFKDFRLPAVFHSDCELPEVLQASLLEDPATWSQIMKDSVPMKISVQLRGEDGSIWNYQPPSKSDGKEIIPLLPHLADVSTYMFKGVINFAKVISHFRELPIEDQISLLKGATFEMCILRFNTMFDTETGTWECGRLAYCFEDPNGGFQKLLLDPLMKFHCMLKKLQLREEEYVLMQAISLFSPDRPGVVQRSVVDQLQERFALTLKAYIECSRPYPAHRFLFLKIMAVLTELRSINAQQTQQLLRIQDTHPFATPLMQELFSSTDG

[19] = qHTS assay for small molecule activators of the human pregnane X receptor (PXR) signaling pathway (AID 720659; call rule not given here; also: 0% is about no effect)
[20] = biological target: Thyroid hormone receptor beta (Homo sapiens) (UniProt P10828); assay: qHTS assay for small molecule antagonists of thyroid hormone receptor beta signaling (AID 588547; active = well fitted inhibition curve with a large enough effect in the signal ratio, with a control signal flat, not every such curve was filed as active; the % refers to the signal ratio;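 also: cells stimulated with 0.4 nM T3 agonist during compound exposure; series mostly up to about 77 µM; % is scaled to controls: 0 for no effect and ±100 for the full control effect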); settings: TR-UAS-bla HEK293, beta-lactamase ratio, antagonist mode, 18 h
Procedure, shortened: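 TR-UAS-bla GripTite HEK293 cells in 2% charcoal/dextran FBS medium; compounds 0.59 nM to 92 uM with T3 at 0.4nM final, 18 h at 37 C. Beta-lactamase read by CCF4 fluorescence (460/530 nm); Hill fits gave IC50 and efficacy.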

SMILES: COC(=O)C1CCC(C(=O)OC)CC1 (configuration not stated)
- Potency [1]: inactive
- max response [2]: 36.1%
- outcome [3]: inactive
- Potency [4]: inactive
- outcome [5]: inactive
- max response [6]: -4.14%
- Potency [7]: inactive
- Potency [8]: inactive
- max response [9]: -8.09%
- max response [10]: -11.5% (inactive)
- activation [11]: 8.46% (inactive)
- activation [12]: 0.798% (inactive)
- max response [13]: 3.84% (inactive)
- Potency [14]: inactive
- max response [15]: 1.5% (inactive)
- max response [16]: -13.8% (inactive)
- Potency [17]: inactive
- max response [18]: 2.13% (inactive)

SMILES: COC(=O)C(C)Oc1ccc(Oc2ncc(C(F)(F)F)cc2Cl)cc1 (configuration not stated)
- Potency [1]: inactive
- max response [2]: -16.8%
- Potency [4]: inactive
- outcome [5]: inactive
- Potency [8]: inactive
- max response [9]: 5.42%
- max response [10]: -74.4% (inactive)
- activation [11]: -4.64% (inactive)
- activation [12]: 0.251% (inactive)
- max response [13]: 0.508% (inactive)
- Potency [14]: inactive
- max response [15]: -10.2% (inactive)
- max response [16]: -21.9% (inactive)
- Potency [17]: inactive
- max response [18]: -3.2% (inactive)
- outcome [19]: inactive

SMILES: COCCO
- Potency [1]: inactive
- max response [2]: 37%
- outcome [3]: inactive
- Potency [4]: inactive
- outcome [5]: inactive
- max response [6]: -5.91% and 1.76%
- Potency [7]: inactive
- max response [9]: -8.45% and -6.73%
- max response [10]: 16.3% (inactive) and -4.97% (inactive)
- activation [11]: 0.424% (inactive) and -0.727% (inactive)
- activation [12]: -1.11% (inactive) and -0.165% (inactive)
- max response [13]: -2.01% (inactive) and -0.724% (inactive)
- Potency [14]: inactive
- max response [15]: -7.73% (inactive) and 3.37% (inactive)
- max response [16]: -2.14% (inactive) and 3.11% (inactive)
- Potency [17]: inactive

SMILES: CC(C)(C)c1cc(C(C)(C)C)c(O)c(C(C)(C)C)c1
- Potency [1]: inactive
- max response [2]: 12%
- Potency [4]: inactive
- max response [6]: -17.5%
- Potency [7]: 0.794 µM (active)
- Potency [8]: inactive
- activity change % (negative = inhibition) [20]: -16.9% (inactive)
- activation [11]: 3.15% (inactive)
- activation [12]: -0.208% (inactive)
- max response [13]: 7.66% (inactive)
- Potency [14]: inactive
- max response [15]: 8.43% (inactive)
- max response [16]: -4.45% (inactive)
- Potency [17]: inactive
- max response [18]: -4.2% (inactive)
- outcome [19]: inactive

SMILES: CC1(C)C(=O)N(Br)C(=O)N1Br
- max response [2]: -25.7%
- outcome [3]: inactive
- Potency [4]: inactive
- outcome [5]: inactive
- max response [6]: -13.9%
- Potency [7]: inactive
- Potency [8]: inactive
- max response [9]: -0.87%
- max response [10]: -10.9% (inactive)
- activity change % (negative = inhibition) [20]: 6.14% (inactive)
- activation [11]: -3.66% (inactive)
- activation [12]: 1.3% (inactive)
- max response [13]: -2.02% (inactive)
- Potency [14]: inactive
- max response [15]: -10.4% (inactive)
- max response [16]: -3.78% (inactive)
- Potency [17]: inactive
- max response [18]: -0.134% (inactive)
- outcome [19]: inactive

SMILES: O=S(=O)(O)c1ccc(N=Nc2cc(S(=O)(=O)O)c3ccccc3c2O)c2ccccc12
- max response [2]: 26.6%
- outcome [3]: inactive
- Potency [4]: inactive
- outcome [5]: inactive
- max response [6]: -24.8%
- Potency [7]: inactive
- Potency [8]: inactive
- max response [9]: 4.4%
- max response [10]: 4.36% (inactive)
- activation [11]: 2.63% (inactive)
- activation [12]: 3.98% (inactive)
- max response [13]: -9.4% (inactive)
- Potency [14]: inactive
- Potency [16]: 44.7 µM (active)
- Potency [17]: 39.8 µM (active)
- max response [18]: -7.09% (inactive)
- outcome [19]: inactive
